Measurements: PubChem BioAssay
For some assays here: Entries with a potency or affinity are not part of this list. Activity calls are given as the source filed them. Unless noted, the rule behind the calls is not given here.

Columns and labels:
[1] = antimalarial activity against Dd2 strain (AID 2302;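 active = growth inhibition above 50% at the single 2 µM test dose, taken to imply half-maximal potency below 2 µM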;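 note: 0% = DMSO untreated growth and 100% = chloroquine plus artemisinin killed control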); conditions: P. falciparum Dd2 in RBCs, LDH growth readout, 72 h; at 2 µM; hits give high values
[2] = HepG2 cytotoxicity, primary screen, cytotoxicity control for P. falciparum antimalarial project, cell-based, ATP luminescence (AID 2303;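 active = inhibition above 50%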;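 note: 0% = DMSO wells and 100% = digitonin-killed cells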); conditions: HepG2 viability, 24-48 h, at 10 µM, hits give high values
[3] = target: L-lactate dehydrogenase (Plasmodium falciparum (isolate CDC / Honduras)) (UniProt Q27743); test: PfLDH activity inhibition – cell lysate, 3D7 strain, counter-screen for P. falciparum growth inhibition project (AID 2304);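 note: 0% = vehicle and 100% = reference inhibitor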; conditions: P. falciparum 3D7 crude extract, LDH APAD/NBT absorbance; at 2 µM; hits give high values
L-lactate dehydrogenase (Plasmodium falciparum (isolate CDC / Honduras)), sequence (Q27743 whole entry, looked up): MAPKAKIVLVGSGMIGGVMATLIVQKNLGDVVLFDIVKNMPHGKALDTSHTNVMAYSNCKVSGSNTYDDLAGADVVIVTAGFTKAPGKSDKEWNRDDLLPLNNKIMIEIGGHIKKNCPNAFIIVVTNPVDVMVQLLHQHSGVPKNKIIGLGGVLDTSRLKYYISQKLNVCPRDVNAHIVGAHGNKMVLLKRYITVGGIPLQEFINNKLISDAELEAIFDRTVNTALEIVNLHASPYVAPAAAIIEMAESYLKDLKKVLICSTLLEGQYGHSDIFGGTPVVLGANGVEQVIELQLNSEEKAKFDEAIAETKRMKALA

[4] = inhibition of 3D7 malaria parasite growth – strain 3D7 (AID 2306);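 note: 0% = DMSO wells and 100% = chloroquine plus artemisinin control wells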; conditions: P. falciparum 3D7 erythrocytic growth, LDH absorbance, 72 h; at 2 µM; hits give high values
[5] = target: Calcium-dependent protein kinase 1 (Plasmodium falciparum (isolate 3D7)) (UniProt P62344); test: PfCDPK1 kinase inhibitors, biochemical, TCAMS library (AID 1159585; cut-off not given, nearly all actives have IC50 up to about 0.98 µM;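 note: inhibitors leave more ATP so luminescence rises with inhibition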); conditions: recombinant PfCDPK1, Kinase-Glo ATP depletion luminescence
Calcium-dependent protein kinase 1 (Plasmodium falciparum (isolate 3D7)), sequence (P62344 whole entry, looked up): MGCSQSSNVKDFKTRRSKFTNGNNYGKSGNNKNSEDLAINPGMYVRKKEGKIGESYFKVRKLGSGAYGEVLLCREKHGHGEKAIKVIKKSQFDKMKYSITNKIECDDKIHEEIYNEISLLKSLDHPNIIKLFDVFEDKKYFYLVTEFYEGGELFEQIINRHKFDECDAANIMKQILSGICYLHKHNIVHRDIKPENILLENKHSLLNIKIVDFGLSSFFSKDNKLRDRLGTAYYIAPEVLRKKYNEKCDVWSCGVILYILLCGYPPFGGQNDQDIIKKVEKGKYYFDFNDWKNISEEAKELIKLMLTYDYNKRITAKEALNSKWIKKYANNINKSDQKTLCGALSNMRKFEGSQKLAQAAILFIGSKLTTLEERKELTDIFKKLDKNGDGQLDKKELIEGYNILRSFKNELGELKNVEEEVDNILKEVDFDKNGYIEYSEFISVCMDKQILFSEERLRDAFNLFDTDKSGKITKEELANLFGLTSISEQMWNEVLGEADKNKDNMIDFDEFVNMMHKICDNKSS

[6] = target: Plasmodium falciparum protein kinase 6 (PK6, PF3D7_1337100) (UniProt Q8IDW1); test: PfPK6 kinase inhibitors, biochemical, TCAMS library (AID 1159586); conditions: recombinant PfPK6, Kinase-Glo ATP depletion luminescence
Plasmodium falciparum protein kinase 6 (PK6, PF3D7_1337100), sequence (Q8IDW1 1-305): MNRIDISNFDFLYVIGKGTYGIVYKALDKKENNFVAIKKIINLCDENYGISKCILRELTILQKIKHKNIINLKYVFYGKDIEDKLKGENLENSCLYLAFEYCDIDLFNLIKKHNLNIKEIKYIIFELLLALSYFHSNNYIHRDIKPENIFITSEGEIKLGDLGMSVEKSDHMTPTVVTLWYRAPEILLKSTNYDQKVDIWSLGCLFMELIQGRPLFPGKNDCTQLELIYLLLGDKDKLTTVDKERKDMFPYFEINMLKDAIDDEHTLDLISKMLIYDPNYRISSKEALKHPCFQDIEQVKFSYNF

[7] = target: Protein kinase 7 (PK7), Plasmodium falciparum 3D7 (PF3D7_0213400) (UniProt Q7YTF7); test: inhibition of Plasmodium PK7 catalytic activity – biochemical, TCAMS antimalarial set, Kinase-Glo luminescence (AID 1159587); conditions: recombinant PfPK7, Kinase-Glo ATP depletion luminescence
Protein kinase 7 (PK7), Plasmodium falciparum 3D7 (PF3D7_0213400), sequence (Q7YTF7 1-343): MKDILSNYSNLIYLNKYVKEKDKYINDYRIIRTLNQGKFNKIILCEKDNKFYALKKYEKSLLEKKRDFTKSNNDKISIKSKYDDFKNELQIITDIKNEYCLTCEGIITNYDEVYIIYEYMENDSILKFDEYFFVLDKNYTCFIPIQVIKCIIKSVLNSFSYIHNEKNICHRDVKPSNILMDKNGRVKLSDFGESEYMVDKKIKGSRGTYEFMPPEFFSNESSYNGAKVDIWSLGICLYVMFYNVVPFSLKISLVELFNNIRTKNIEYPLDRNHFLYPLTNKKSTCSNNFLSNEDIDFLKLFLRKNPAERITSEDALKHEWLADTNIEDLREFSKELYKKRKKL

[8] = target: Calcium-dependent protein kinase 4 (Plasmodium falciparum (isolate 3D7)) (UniProt Q8IBS5); test: PfCDPK4 kinase inhibitors, biochemical, TCAMS library (AID 1159588; cut-off not given, nearly all actives have IC50 up to about 0.91 µM); conditions: recombinant PfCDPK4, Kinase-Glo ATP depletion luminescence
Calcium-dependent protein kinase 4 (Plasmodium falciparum (isolate 3D7)), sequence (Q8IBS5 whole entry, looked up): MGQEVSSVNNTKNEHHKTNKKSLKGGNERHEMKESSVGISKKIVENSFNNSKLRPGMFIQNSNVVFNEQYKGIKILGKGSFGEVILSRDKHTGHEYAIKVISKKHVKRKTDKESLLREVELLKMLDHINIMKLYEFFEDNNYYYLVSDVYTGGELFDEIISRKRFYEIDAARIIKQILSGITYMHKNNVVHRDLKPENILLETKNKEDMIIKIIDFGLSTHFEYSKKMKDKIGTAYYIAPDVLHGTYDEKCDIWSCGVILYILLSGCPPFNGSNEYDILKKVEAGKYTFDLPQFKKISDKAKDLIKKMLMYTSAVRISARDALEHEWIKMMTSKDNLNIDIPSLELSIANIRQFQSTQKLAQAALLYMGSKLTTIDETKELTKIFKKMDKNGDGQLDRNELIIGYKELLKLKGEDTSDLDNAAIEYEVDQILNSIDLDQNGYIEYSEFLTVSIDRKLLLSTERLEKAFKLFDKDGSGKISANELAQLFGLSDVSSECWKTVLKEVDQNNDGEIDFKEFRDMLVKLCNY

Cc1ccccc1C(O)CNc1ccnc(Nc2cccc(C#N)c2)n1 (stereo not given)
active: growth inhibition [4] 94%
inactive: growth inhibition [1] 12% | inhibition [2] 22% | inhibition [3] 0% | outcome [5] | outcome [6] | outcome [7] | outcome [8]

CCOC(=O)c1c(CN(CC)CC)n(-c2ccccc2)c2cc(Br)c(O)cc12
active: growth inhibition [4] 93%
inactive: growth inhibition [1] 46% | inhibition [2] 14% | inhibition [3] -5% | outcome [5] | outcome [6] | outcome [7] | outcome [8]

NC(=O)C1Cc2ccccc2CN1CC(=O)Nc1ccccc1Sc1ccccc1 (stereo not given)
inactive: inhibition [2] 5% | inhibition [3] 3% | outcome [5] | outcome [6] | outcome [7] | outcome [8]
active: growth inhibition [1] 99% | growth inhibition [4] 100%

COCCNCC(O)Cn1c2ccc(Cl)cc2c2cc(Cl)ccc21 (stereo not given)
inactive: inhibition [2] 15% | inhibition [3] 0% | outcome [5] | outcome [6] | outcome [7] | outcome [8]
active: growth inhibition [1] 74% | growth inhibition [4] 95%

Cc1noc(C)c1-c1ccc2c(Nc3cccc4c3-c3ccccc3C4=O)c(C(=O)NCc3ccccc3I)cnc2c1
inactive: inhibition [2] 27% | inhibition [3] 2% | outcome [5] | outcome [6] | outcome [7] | outcome [8]
active: growth inhibition [1] 99% | growth inhibition [4] 99%

CCN(CC)CCN(Cc1ccc(-c2ccc(C(F)(F)F)cc2)cc1)C(=O)Cn1nc(-c2ccc(C(F)(F)F)cc2)ccc1=O
inactive: inhibition [2] 44% | inhibition [3] -2% | outcome [5] | outcome [6] | outcome [7] | outcome [8]
active: growth inhibition [1] 83% | growth inhibition [4] 100%

CC(C)C1=C[C@H]2C[C@]3(C4OCCO4)[C@@H]4CC[C@@H](C)[C@H]4C[C@@]2(C(=O)OCC2COCO2)[C@]13C(=O)OC(c1ccccc1)c1ccccc1 (stereo not given in full)
active: growth inhibition [1] 96% | growth inhibition [4] 92%
inactive: inhibition [2] 2% | inhibition [3] 4% | outcome [5] | outcome [6] | outcome [7] | outcome [8]

COc1ccc(NC(=O)[C@H](CC(C)C)Nc2ccnc(Nc3ccccc3)n2)cc1
inactive: growth inhibition [1] 32% | inhibition [2] -7% | inhibition [3] 3% | outcome [5] | outcome [6] | outcome [7] | outcome [8]
active: growth inhibition [4] 92%

CCC(CSC1CCCCC1)N(C)CCN(C)C(CC)CSC1CCCCC1 (stereo not given)
inactive: inhibition [3] -4% | outcome [5] | outcome [6] | outcome [7] | outcome [8]
active: growth inhibition [1] 98% | inhibition [2] 84% | growth inhibition [4] 98%

CCNc1cc(C(=O)N[C@@H](Cc2ccccc2)[C@H](O)CNC2CCC(C)(C)CC2)cc(N2CCCCS2(=O)=O)c1
inactive: inhibition [2] 1% | inhibition [3] 3% | outcome [5] | outcome [6] | outcome [7] | outcome [8]
active: growth inhibition [1] 71% | growth inhibition [4] 98%

Cc1noc(-c2ccc(O)cc2O)c1-c1ccc2c(c1)OCCCO2
active: growth inhibition [1] 99% | growth inhibition [4] 100%
inactive: inhibition [2] 8% | inhibition [3] -4% | outcome [5] | outcome [6] | outcome [7] | outcome [8]

CS(=O)(=O)CCNCc1cc(-c2cc3ncnc(Nc4ccc(OCc5cccc(F)c5)c(Cl)c4)c3s2)cs1
inactive: growth inhibition [1] 48% | inhibition [2] 8% | inhibition [3] -2% | outcome [5] | outcome [6] | outcome [7] | outcome [8]
active: growth inhibition [4] 99%

CCCCOc1ccc(/C=C/c2ccc(-c3c(C)[nH]c(C)c(Cl)c3=O)s2)cc1
active: growth inhibition [1] 96% | growth inhibition [4] 97%
inactive: inhibition [2] -4% | inhibition [3] -2% | outcome [5] | outcome [6] | outcome [7] | outcome [8]

Cc1nc(NC2=NCN(CCCN3CCOCC3)CN2)nc2c(C)cccc12
inactive: inhibition [2] 17% | inhibition [3] 4% | outcome [5] | outcome [6] | outcome [7] | outcome [8]
active: growth inhibition [1] 62% | growth inhibition [4] 89%

CN(C)CCNc1ncnc2c1[nH]c1ccc(Br)cc12
active: growth inhibition [4] 100%
inactive: growth inhibition [1] 7% | inhibition [2] 2% | inhibition [3] -2% | outcome [5] | outcome [6] | outcome [7] | outcome [8]

CCCNC(=O)C1Cc2c([nH]c3ccc(Br)cc23)C2(CCN(CCc3ccccc3)CC2)N1 (stereo not given)
active: growth inhibition [4] 99%
inactive: growth inhibition [1] 49% | inhibition [2] 16% | inhibition [3] -8% | outcome [5] | outcome [6] | outcome [7] | outcome [8]

CN(C)CCNC(=O)c1cc2c(-c3ccc(Cl)cc3)nn(C)c2s1
inactive: inhibition [2] 18% | inhibition [3] -1% | outcome [5] | outcome [6] | outcome [7] | outcome [8]
active: growth inhibition [1] 81% | growth inhibition [4] 98%

COc1cccc(-c2cc(C(F)(F)F)n3ncc(C(=O)Nc4cc(Cl)ccc4O)c3n2)c1
inactive: inhibition [2] -9% | inhibition [3] 5% | outcome [5] | outcome [6] | outcome [7] | outcome [8]
active: growth inhibition [1] 99% | growth inhibition [4] 99%

N=c1n(Cc2ccc(Cl)cc2)c2ccccc2n1CC(O)c1ccc(Cl)c(Cl)c1 (stereo not given)
inactive: inhibition [3] 4% | outcome [5] | outcome [6] | outcome [7] | outcome [8]
active: growth inhibition [1] 99% | inhibition [2] 58% | growth inhibition [4] 98%

O=C(Nc1ccc2c(c1)CCC2)N[C@H]1CCN(CCCCCNC(=O)[C@@H]2C[C@H]2c2ccc(Cl)c(Cl)c2)C1
active: growth inhibition [4] 86%
inactive: growth inhibition [1] -3% | inhibition [2] 37% | inhibition [3] 2% | outcome [5] | outcome [6] | outcome [7] | outcome [8]

COc1cc2nc(NCCN3CCOCC3)n3nc(-c4ccccc4)nc3c2cc1OC
inactive: inhibition [2] 15% | inhibition [3] -3% | outcome [5] | outcome [6] | outcome [7] | outcome [8]
active: growth inhibition [1] 98% | growth inhibition [4] 96%

O=C(Nc1cccc(F)c1)N[C@H]1CCN(CCCCCNC(=O)[C@@H]2C[C@H]2c2ccc(Cl)c(Cl)c2)C1
inactive: growth inhibition [1] 1% | inhibition [2] 41% | inhibition [3] -1% | outcome [5] | outcome [6] | outcome [7] | outcome [8]
active: growth inhibition [4] 90%

N#Cc1cccc(C(=O)NC2CCN(c3ccnc(Nc4ccc(F)cc4)n3)C2)c1 (stereo not given)
active: growth inhibition [1] 91% | growth inhibition [4] 98%
inactive: inhibition [2] 4% | inhibition [3] -8% | outcome [5] | outcome [6] | outcome [7] | outcome [8]

COc1ccc(NC(=O)[C@H](Cc2ccccc2)Nc2cc(C)nc(NCCc3ccc(F)cc3)n2)cc1
inactive: inhibition [2] 17% | inhibition [3] -3% | outcome [5] | outcome [6] | outcome [7] | outcome [8]
active: growth inhibition [1] 82% | growth inhibition [4] 101%

Cc1cc(F)ccc1Oc1nc(Nc2ccc(N3CCOCC3)c(F)c2)nc2c1S(=O)(=O)CCC2
active: growth inhibition [1] 98% | growth inhibition [4] 96%
inactive: inhibition [2] 10% | inhibition [3] 0% | outcome [5] | outcome [6] | outcome [7] | outcome [8]

COc1ccc(Nc2nc(N3CCCC3)c3ccccc3n2)cc1
active: growth inhibition [1] 98% | growth inhibition [4] 102%
inactive: inhibition [2] 40% | inhibition [3] 2% | outcome [5] | outcome [6] | outcome [7] | outcome [8]

CCn1cc(CN2CCCC(C(=O)Nc3ccc(-c4nc5ccccc5[nH]4)cc3)C2)c(C)n1 (stereo not given)
active: growth inhibition [4] 100%
inactive: growth inhibition [1] 28% | inhibition [2] 22% | inhibition [3] 2% | outcome [5] | outcome [6] | outcome [7] | outcome [8]

Cc1ccc(S(C)(=O)=O)cc1/C=C/C(=O)O
inactive: growth inhibition [1] 1% | inhibition [2] -7% | inhibition [3] 4% | outcome [5] | outcome [6] | outcome [7] | outcome [8]
active: growth inhibition [4] 96%

COCCOc1ccc(Nc2nccc(-c3c(-c4cccc(NC(=O)c5c(F)cccc5F)c4)nn4ccccc34)n2)cc1F
active: growth inhibition [1] 60% | inhibition [2] 62% | growth inhibition [4] 90%
inactive: inhibition [3] 1% | outcome [5] | outcome [6] | outcome [7] | outcome [8]

NC(N)=Nc1cccc(NC(=O)Nc2cccc(N=C(N)N)c2)c1
inactive: inhibition [2] -7% | inhibition [3] 7% | outcome [5] | outcome [6] | outcome [7] | outcome [8]
active: growth inhibition [1] 71% | growth inhibition [4] 87%

Cc1cc(=O)[nH]c(/N=C(/N)NOCc2ccccc2)n1
inactive: growth inhibition [1] 1% | inhibition [2] 0% | inhibition [3] 0% | outcome [5] | outcome [6] | outcome [7] | outcome [8]
active: growth inhibition [4] 101%

COc1cc(CNCCCNc2nc3ncccc3[nH]2)c2[nH]cc(Br)c2c1
active: growth inhibition [4] 92%
inactive: growth inhibition [1] 3% | inhibition [2] 12% | inhibition [3] 8% | outcome [5] | outcome [6] | outcome [7] | outcome [8]

CN1CCC(NC(=O)c2cc(Oc3ccc4c(c3)CCN4C(=O)Nc3cccc(C(F)(F)F)c3)ccn2)CC1
inactive: growth inhibition [1] 17% | inhibition [2] 16% | inhibition [3] -3% | outcome [5] | outcome [6] | outcome [7] | outcome [8]
active: growth inhibition [4] 92%

CCC(COCc1ccc(Cl)cc1)N(C)CCN(C)C(CC)COCc1ccc(Cl)cc1 (stereo not given)
active: growth inhibition [1] 78% | inhibition [2] 89% | growth inhibition [4] 95%
inactive: inhibition [3] -5% | outcome [5] | outcome [6] | outcome [7] | outcome [8]

N#Cc1ccc(-c2ccc(C(=O)NCCCCN3CCC(c4ccc5c(c4OCc4ccccn4)CCCC5)CC3)cc2)cc1
active: growth inhibition [4] 96%
inactive: growth inhibition [1] 39% | inhibition [2] 37% | inhibition [3] 6% | outcome [5] | outcome [6] | outcome [7] | outcome [8]

N#Cc1ccc(NC(=NCc2cccnc2)Nc2ccc(-c3ccccc3)cc2)c(O)c1
active: growth inhibition [4] 101%
inactive: growth inhibition [1] 46% | inhibition [2] 2% | inhibition [3] -3% | outcome [5] | outcome [6] | outcome [7] | outcome [8]

Cc1cc(N(C)C)nc(Nc2ccc(NC(=O)c3ccc(Br)o3)cc2)n1
active: growth inhibition [1] 57% | growth inhibition [4] 101%
inactive: inhibition [2] 1% | inhibition [3] -2% | outcome [5] | outcome [6] | outcome [7] | outcome [8]

O=C(NC1CCN(Cc2ccccc2O)C1)c1cccc(C(F)(F)F)c1 (stereo not given)
active: growth inhibition [1] 62% | growth inhibition [4] 98%
inactive: inhibition [2] -4% | inhibition [3] 4% | outcome [5] | outcome [6] | outcome [7] | outcome [8]

COc1ccc(CNCc2ccsc2)cc1-c1ccc(S(=O)(=O)NCCN2CCCC2)s1
inactive: growth inhibition [1] 34% | inhibition [2] 39% | inhibition [3] -7% | outcome [5] | outcome [6] | outcome [7] | outcome [8]
active: growth inhibition [4] 101%

CCNc1cc(C(=O)N[C@@H](Cc2ccccc2)[C@H](O)CN[C@@H]2CCc3ccccc32)cc(N2CCCCS2(=O)=O)c1
active: growth inhibition [1] 97% | growth inhibition [4] 98%
inactive: inhibition [2] -7% | inhibition [3] 4% | outcome [5] | outcome [6] | outcome [7] | outcome [8]
